Pf growth 96h – P. falciparum growth inhibition at 96 hour, primary screen for plastid delayed-death inhibitors; 320,000 compounds, 6.9% hits; AID 504834; P. falciparum luciferase reporter growth, 96 h; Potency, µM (series often up to 28.7 µM), for inactives: top-dose activity change, negative = inhibition, actives largely listed as inhibitors; further: potency means the concentration at half of the fitted maximal effect
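Compounds incubated with erythrocytes infected by luciferase-expressing P. falciparum (2% hematocrit, 0.05% parasitemia final) for 96 hours, 37 C in 5% CO2. Growth inhibition scored as decreased luciferase luminescence.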
Pf growth 48h – P. falciparum growth inhibition at 48 hours (one generation); 310,000 compounds, 5.9% hits; AID 504832; P. falciparum luciferase growth in erythrocytes, 48 h; Potency, µM (titrated, usually from 28.7 µM), for the others: at the highest dose activity change, negative = inhibition, hits mostly inhibitors; further: potency means the concentration at half of the fitted maximal effect
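Luciferase-expressing parasites in RBCs, 2% Hct / 0.1% parasitemia final; RPMI 1640 + 0.5% Albumax; 37 C, 5% CO2, one generation; luminescence read-out, lower signal = inhibition.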
HCMV inh – inhibitors of human cytomegalovirus. HFF cells, HCMV-luciferase reporter, 72 h; stronger effect = lower value. activity change, negative = inhibition, % at 57.5 µM. 410,000 compounds, 4.5% hits. AID 1259415; in the data active means activity change below about -60%; inconclusive means no clear call, values can overlap the other calls; inactive means above about -39%
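Screen run at 2 compound doses on HFFs infected with reporter HCMV, MOI 1 PFU/cell. Luciferase activity from cell lysates at 72 h post infection gave inhibition relative to buffer-only and Salinomycin wells.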
HCV inhibitor – HCV inhibition; Huh7.5.1 HCVcc-Cre infection, luciferase reporter, 44 h; Potency, µM (doses to about 41.8 µM), for the others: at the top dose activity change, negative = inhibition, usual class: inhibitors; 340,000 compounds, 3.4% hits; further: potency means the concentration at half of the fitted maximal effect
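Whole-lifecycle infectious HCVcc-Cre system; cells 1,000/well, compound then virus (~0.5 moi) added 4 h after plating, 44 h culture. Luciferase read 15 sec following 15 min substrate incubation, room temp.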
* marks the source's active call; other numbers are inactive results; ? = inconclusive; · = not tested or not shown. In the library only some 13% were active in any assay of this set; here they are far more common. Unless noted, the call rests on the fitted dose curve; in most records, active means well fitted inhibition curve with a large enough effect; inconclusive means small, poorly fitted or top-dose-only effect, or another doubt; inactive means no such curve, though single readings can be large or run the other way. On the % scale 0 is the no-effect control and ±100 the full control effect.

SMILES	Pf growth 96h	Pf growth 48h	HCMV inh	HCV inhibitor
O=C(CSc1ncn[nH]1)Nc1ccc([N+](=O)[O-])cc1Br	-8%	13%	-65*	-22%
Fc1ccc(C2C3=C(Nc4ncnn42)c2ccccc2OC3c2ccncc2)cc1 (stereo unspecified)	21%	·	-13	?
COc1cc2ccccc2cc1C(=O)N1CCCC1	-14%	107%	-5	-6%
COc1ccc(OC)c(NC(=O)Cc2c(C)n(C(=O)c3ccc(Cl)cc3)c3ccc(OC)cc23)c1	·	·	-71*	·
Cc1ccc(Cl)cc1N1CCN(CC(O)COCc2ccco2)CC1 (stereo unspecified)	12%	10%	-3	?
COc1cc(OC)cc(C(=O)Nc2cc(-c3nc4cccnc4s3)ccc2C)c1	·	·	-27	·
CCOC(=O)CCCCC(=O)c1[nH]c(=O)[nH]c1CSc1nnc2c3cc(Br)ccc3n(C)c2n1	43%	10µM*	·	·
CC(Oc1ccc(F)cc1)C(=O)Nc1cc(S(=O)(=O)N2CCOCC2)ccc1N1CCCC1 (stereo unspecified)	?	3%	·	0%
CNC(=O)c1ccc(Nc2nnc(-c3ccc(C)c(S(=O)(=O)N4CCOCC4)c3)c3ccccc23)cc1	·	·	0	·
CCOC(=O)c1c(C)c(C(=O)NCc2ccc(Cl)cc2)c(C)n1C	·	·	-31	·
CC1CCCN(C(=O)C2CCN(CCCc3ccccc3)CC2)C1 (stereo unspecified)	?	-17%	12	-11%
CCOC(=O)c1ccc(NC2=CC(=O)C(=O)c3ccccc32)cc1	70%	5.9µM*	20	-16%
CCOc1ccc(-n2c(C)cc(/C=N\NC(=O)CC(=O)NC3CCCCC3)c2C)cc1	-2%	2%	-81*	-11%
CCC(C)(C)n1nnnc1C(c1ccc(OC)c(OC)c1)N1CCN(c2ccccc2)CC1 (stereo unspecified)	26%	?	-20	-8%
CC(/C=C/c1ccccc1)=N/NC(=O)c1cc([N+](=O)[O-])cc([N+](=O)[O-])c1	72%	?	69	-28%
O=C(Oc1ccc2ccc(OC(=O)N3CCOCC3)cc2c1)N1CCOCC1	10µM*	47%	4	-5%
Cc1ccccc1/C(N)=N/OC(=O)N1c2ccccc2Sc2ccccc21	10µM*	?	-21	-2%
COc1ccc(NC(=O)CCN2CCN(c3cccc(Cl)c3)CC2)cc1	·	·	-10	·
COc1ccc(-n2nnc3c(=O)n(CC(=O)NCC4CCCO4)cnc32)cc1 (stereo unspecified)	9%	4%	-102*	1%
CCN1CCN(c2ccc(S(=O)(=O)N3CCOCC3)cc2NC(=O)C(C)Oc2cccc(Cl)c2)CC1 (stereo unspecified)	?	10µM*	-10	?
CC1CCCCN1CCCNC(=O)c1[nH]c2ccccc2c1Sc1ccc(Cl)cc1 (stereo unspecified)	·	·	-27	·
Cc1ccc(C)c(S(=O)(=O)C(C#N)c2nc3ccccc3nc2N2CC(C)OC(C)C2)c1 (stereo unspecified)	-24%	13µM*	-15	11%
Cc1ccc2sc(N(CCCN(C)C)C(=O)c3ccc(S(=O)(=O)N(C)Cc4ccccc4)cc3)nc2c1C	12µM*	10µM*	-23	3.5µM*
CC(C)(C)C(=O)Nc1sc(-c2ccccc2)cc1C(=O)O	0%	82%	-64*	7%
COc1ccc(N(C(=O)Cc2cccs2)C(C(=O)NC2CCCCC2)c2cccn2C)cc1 (stereo unspecified)	?	·	-1	6%
SMILES	Pf growth 96h	Pf growth 48h	HCMV inh	HCV inhibitor
CCc1ccc(NC(=O)c2ccc(-n3cncn3)c([N+](=O)[O-])c2)cc1	?	12µM*	-18	?
CC(C)N(C(=O)[C@H]1C[C@H](CC(=O)NCCCN(C)C)C(=O)N2CCc3c([nH]c4cc(-c5ccco5)ccc34)[C@]12C)C(C)C	·	·	-24	8.9µM*
Cc1ccc(NC(=O)CCSc2nnc(-c3ccco3)o2)cc1	?	-18%	-12	?
Cc1cccn2c(=O)c3c(nc12)N1CCCCC1C1(C3)C(=O)N(C)C(=O)N(C)C1=O (stereo unspecified)	2.9µM*	?	13	5%
Cc1cccc(N2CCN(S(=O)(=O)c3c(C)[nH]c(C)c3C(=O)N3CCCC3)CC2)c1C	-5%	?	-31	6%
CC(C)CCOP(=O)(c1ccc(N(C)C)cc1)C(O)c1c(Cl)cccc1Cl (stereo unspecified)	12µM*	10µM*	?	2%
CCCOc1cccc(C2c3c(oc4ccc(F)cc4c3=O)C(=O)N2c2nc(C)c(C(C)=O)s2)c1 (stereo unspecified)	·	·	-16	·
COc1ccc(NC(=S)c2ccc3ccccc3n2)cc1	54%	68%	·	5%
O=C(Nc1c(Cl)cc(Cl)cc1C(=O)NCc1cccnc1)c1ccc(Cl)cc1Cl	18%	1.5µM*	13	25%
CC(C)Sc1oc(-c2ccco2)nc1S(=O)(=O)c1ccc(F)cc1	15µM*	?	?	-23%
CN(C)c1ccc(-c2cc(O)c3ncccc3c2)cc1	5.2µM*	3.7µM*	-97*	·
COc1cc(NC(=O)C2CCN(C(=O)c3sc4nc[nH]c(=O)c4c3C)CC2)cc(OC)c1OC	·	·	29	·
CCCc1nnc(SCC(=O)N2CCOCC2)n1CC1CCCO1 (stereo unspecified)	?	-9%	-68*	21%
Cc1ccc(OCC(=O)Nc2ccc(S(=O)(=O)N(C)C3CCN(C)CC3)cc2)c(C)c1	?	12µM*	-7	?
Nc1nc(CN2CCC(Cc3ccccc3)CC2)nc(Nc2ccccc2)n1	7.4µM*	·	35	?
COc1ccc(C(O)P(=O)(OCCC(C)C)c2ccc(N(C)C)cc2)cc1OC (stereo unspecified)	?	-14%	11	22%
CCc1ccc2[nH]c(=O)c(CN(CCCN3CCOCC3)C(=O)Nc3ccc(F)cc3)cc2c1	-2%	?	11	?
O=C(CSc1ncn[nH]1)NCCC(c1ccccc1)c1ccccc1	10µM*	?	15	-4%
Cc1ccc(OCc2nc(-c3ccc(C(=O)NCCc4ccc(Cl)cc4)cc3)oc2C)cc1	·	·	2	·
COc1ccc2c(c1)CC/C=C(/C)CC(CO)O2 (stereo unspecified)	·	·	0	·
CCc1nn2c(-c3ccco3)ccnc2c1-c1ccc(F)cc1	·	·	14	·
Cc1nc2c(C(=O)NCc3ccccc3Cl)cnn2c(C)c1Cc1c(F)cccc1Cl	·	·	0	·
CCOc1ccc(CNc2nnnn2C)cc1OC	-34%	?	26	1%
Cc1noc(C)c1COc1ccccc1C(=O)NCc1ccccc1Cl	5.2µM*	?	-37	-12%
CCc1ccccc1NC(=O)Cn1c(=O)n(-c2ccc(C)c(C)c2)c(=O)c2oc3ccccc3c21	·	·	-18	·
Cc1oc2ncn(CC(C)C)c(=O)c2c1C(=O)NCCc1ccc(Cl)cc1	·	·	-3	·
CC(=O)c1ccc(N2CCN(c3nc4ccccc4c4nc(-c5cccc(C)c5)nn34)CC2)cc1	·	·	0	·
Cc1ccc2nc(SCC(=O)N3CCN(C(=O)c4ccco4)CC3)[nH]c2c1	-18%	5%	11	21%
CCOC(=O)C1(C(=O)OCC)COC(=O)C1CN1Cc2cc3ccccc3nc2C1 (stereo unspecified)	·	·	142	·
